Here are results for 13 compounds from PubChem BioAssay (EPA / NIEHS).

For assay [1], the target named is Estrogen receptor (Homo sapiens) (UniProt P03372). Kind of assay: NVS_NR_hER: NovaScreen (NVS) Nuclear Receptor Binding Assay for human Estrogen Receptor (ER) (AID 2283348). The procedure, abridged:
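Cell-free radioligand binding with protein extracted from MCF7 cells; scintillation counting 18 hours after dosing. Loss of signal versus DMSO baseline read as displacement; primary single-concentration screen at 25 uM in duplicate, actives retested in concentration series.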

Assay [2] shares this target. Kind of assay: OT_ER_ERaERa_0480: Odyssey Thera (OT) 8-hour HEK293T Protein-Complementation Assay for Estrogen Receptor-alpha/-alpha Homodimer (AID 2283351).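 Note: rise in fluorescence from reassembled reporter fragments on ERα LBD homodimer in nucleus or whole cell.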 The procedure, abridged: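 The readout is complementation of fragments fused to the human ER alpha ligand-binding domain (aa 310-547), stably expressed in HEK293T cells. After 8 h of exposure, the increase in nuclear/cytoplasmic fluorescence was measured by laser scanning cytometry and fitted relative to DMSO.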

The target in assay [3] is bovine Estrogen Receptor (ER), ESR1 (gene 407238) (UniProt P49884). Kind of assay: NVS_NR_bER: NovaScreen (NVS) Nuclear Receptor Binding Assay for bovine Estrogen Receptor (ER) (AID 2283345).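 Note: actives lower the bound radioligand count which means they displace the ER ligand.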 The method, boiled down:
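Cell-free radioligand binding with receptor from bovine uterine membranes, read by scintillation counting 18 h after dosing. Loss of specific binding was scored against DMSO; primary screen at 25 uM in duplicate, actives then run as concentration series.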

Assay [4] addresses Estrogen receptor (Homo sapiens) (UniProt P03372). The assay can be described thus: OT_ER_ERaERa_1440: Odyssey Thera (OT) 24-hour HEK293T Protein-Complementation Assay for Estrogen Receptor-alpha/-alpha Homodimer (AID 2283349).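 Note: hits raise fluorescence above DMSO for agonists and antagonists alike.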 The procedure, abridged: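 Readout is the rise in mean fluorescence from reporter fragment complementation when ERα LBD (aa 310-547) units dimerize in HEK293T cells. Measured 24 h after dosing and analysed as increase over DMSO control.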

Inconclusive results are not listed. The source made the active and inactive calls. Rule for the calls: active = hit-call score of the fitted dose curve at least 0.9, where 1 is the maximum; inconclusive = response in the unintended direction; inactive = score below 0.9.

Sequence of Estrogen receptor (Homo sapiens) (P03372 whole entry, looked up, the tested form may be a part): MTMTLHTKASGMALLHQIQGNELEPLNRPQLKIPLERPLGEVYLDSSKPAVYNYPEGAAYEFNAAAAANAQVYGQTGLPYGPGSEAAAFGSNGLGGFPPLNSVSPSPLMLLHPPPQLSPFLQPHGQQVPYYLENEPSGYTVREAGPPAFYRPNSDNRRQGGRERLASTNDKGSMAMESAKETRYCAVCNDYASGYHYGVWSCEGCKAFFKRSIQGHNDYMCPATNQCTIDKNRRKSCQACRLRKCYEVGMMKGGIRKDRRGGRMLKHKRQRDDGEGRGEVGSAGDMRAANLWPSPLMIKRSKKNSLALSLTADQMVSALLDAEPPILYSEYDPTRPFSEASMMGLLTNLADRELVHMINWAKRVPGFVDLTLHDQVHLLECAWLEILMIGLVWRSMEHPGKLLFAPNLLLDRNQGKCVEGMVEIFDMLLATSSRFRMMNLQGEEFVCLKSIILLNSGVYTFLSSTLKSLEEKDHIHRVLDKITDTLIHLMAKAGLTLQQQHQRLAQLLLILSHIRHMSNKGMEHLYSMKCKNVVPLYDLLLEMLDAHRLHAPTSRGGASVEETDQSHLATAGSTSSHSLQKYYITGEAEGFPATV
Sequence of bovine Estrogen Receptor (ER), ESR1 (gene 407238) (P49884 whole entry, looked up): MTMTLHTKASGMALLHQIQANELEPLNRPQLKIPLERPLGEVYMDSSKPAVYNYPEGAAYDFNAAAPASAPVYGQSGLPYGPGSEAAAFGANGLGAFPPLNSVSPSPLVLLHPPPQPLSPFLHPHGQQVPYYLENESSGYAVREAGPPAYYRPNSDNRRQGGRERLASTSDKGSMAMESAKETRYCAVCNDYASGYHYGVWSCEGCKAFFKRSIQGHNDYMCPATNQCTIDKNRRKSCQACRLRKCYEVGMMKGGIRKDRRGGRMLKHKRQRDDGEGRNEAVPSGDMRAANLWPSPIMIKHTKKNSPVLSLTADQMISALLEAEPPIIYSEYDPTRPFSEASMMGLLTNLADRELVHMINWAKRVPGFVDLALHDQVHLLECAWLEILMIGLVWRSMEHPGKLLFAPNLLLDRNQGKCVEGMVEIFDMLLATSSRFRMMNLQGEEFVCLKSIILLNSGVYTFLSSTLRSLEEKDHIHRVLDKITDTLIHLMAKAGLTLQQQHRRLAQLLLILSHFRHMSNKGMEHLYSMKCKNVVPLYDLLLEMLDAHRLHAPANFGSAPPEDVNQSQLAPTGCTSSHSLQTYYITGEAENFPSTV

Regarding `CC(=O)NS(=O)(=O)c1ccc(N)cc1`, in assay [1], the outcome was inactive. Take `C=CC(=O)NC(C)(C)CS(=O)(=O)O`: in assay [2], the call was inactive. On to `CC(=O)[C@H]1[C@H](C#N)C[C@H]2[C@@H]3CC=C4C[C@@H](O)CC[C@]4(C)[C@H]3CC[C@@]21C`, for which the compound was classed as inactive in assay [3], in assay [1] and in assay [2]. Take `CC(C)c1ccc2cc(C(C)C)ccc2c1`: the compound was called inactive in assay [4] and in assay [2]. With `CC(C)(C)c1ccc(OC(=O)c2ccccc2O)cc1`, the AC50 in assay [4] was 14.5 µM (active). The outcome in assay [2] was inactive. Regarding `O=C1C(N(CO)C(=O)NCO)N(CO)C(=O)N1CO` (stereo not given), in assay [2], the result was inactive. As for `CCCCCCCC/C=C\CCCCCCCC(=O)O`, the compound was called inactive in assay [4] and in assay [2]. Take `CC1=CC[C@H]2C[C@@H]1C2(C)C`: in assay [2], the call was inactive. As to `NC(CO)(CO)CO`, the outcome in assay [3], in assay [1] and in assay [2] was inactive.

Regarding `CCCCOCCOC(=O)COc1nc(Cl)c(Cl)cc1Cl`, in assay [2], the result was inactive. Take `O=C(O)CCCCCCCCCC(=O)O`: the compound was called inactive in assay [1]. `CC1=NN(c2cc(S(=O)(=O)O)ccc2Cl)C(=O)C1N=Nc1ccccc1` (stereo not given): the result in assay [2] was inactive.

As for `CCC(Cc1ccccc1)(C(=O)c1ccc(N2CCOCC2)cc1)N(C)C` (stereo not given), the outcome in assay [1] was inactive.

What is called AC50 is the midpoint of the concentration-response curve, whichever way the signal moves.
